High-throughput results: PubChem, National Center for Advancing Translational Sciences (NCATS)
This is one part of a sample in which hits are shown more often than they occur.
TR SRC2 fluor cs – alters Texas Red total fluorescence, flagging assay interference; TRb/SRC2 Texas Red total fluorescence interference; Potency, µM (series often up to 106 µM), for inactives: at the highest dose fluorescence change, negative = quenching; 280,000 compounds, 0.29% hits; active = well fitted curve in either direction with a large enough effect; inconclusive = small, poorly fitted or top-dose-only effect; note: % is set by controls: 0 for no effect and ±100 for the full control effect
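Flags fluorescent or light-absorbing compounds by total fluorescence, S + 2P, at 555 nm excitation and 632 nm emission. Mixture: 20 nM Texas Red SRC2 peptide, 0.6 uM human TRb LBD, 1 uM T3, 5% DMSO; compound exposure 5 h at ambient temperature.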
ERG-DNA inh – inhibitors of human ERG Ets domain-DNA interaction; P11308; fluorescence polarization, His-ERG Ets domain / labelled DNA; Potency, µM (series often up to 76.9 µM), for the others: top-dose FP activity, negative = inhibition, most hits filed as inhibitors; 370,000 compounds, 0.028% hits; AID 624246; active = well fitted inhibition curve with a large enough effect in the polarisation, with a control signal flat; inconclusive = small, poorly fitted or top-dose-only effect, or effect the other way, or a change in a side signal; inactive = no such curve, though single readings can be large or run the other way; the % refers to the polarisation;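 note: polarization taken with two DNA probes labelled with fluorescein and Texas red; % of control where 0% means no effect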
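His-tagged ERG Ets domain (1 uM in the protein solution; 300mM KCl, 50mM Tris-HCl, 1mM EDTA, 1mM DTT, pH 7.5) received compound, then a probe mix of 5 nM fluorescein-DNA and 100nM Texas-615-DNA. Fluorescence polarization was read for both dyes.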
TRb SRC2 PPI – inhibitors of human thyroid hormone receptor beta-SRC2 interaction. P10828. TRbeta-SRC2 peptide binding, fluorescence polarization; receptor liganded with 1 µM T3. Potency, µM (top dose mostly 106 µM), for inactives: top-dose activity change, negative = inhibition, usual class: inhibitors. 280,000 compounds, 0.065% hits. AID 1469; active = well fitted inhibition curve with a large enough effect; inconclusive = small, poorly fitted or top-dose-only effect, or effect the other way;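 note: plate controls were bound peptide for no effect and peptide without receptor for full effect; nearly all actives have a fitted effect of over 50% in size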
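Polarization signal, normalized between peptide-alone and full complex controls, measured compound effects on T3-liganded human TRb LBD (0.6 uM) binding 20 nM Texas Red SRC2 peptide after 5 hr.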
GoLoco inh red – inhibitors of human Gai1-RGS12 GoLoco interaction (red fluorophore) | Potency, µM (top dose mostly 61.6 µM), inactives show at the top dose activity, negative = inhibition, hits mostly inhibitors | Gai1:RGS12 GoLoco peptide FP, rhodamine, 10 min | P63096 | 230,000 compounds, 0.44% hits; active = well fitted inhibition curve with a large enough effect, not every such curve was filed as active; inactive = no such curve, though single readings can be large or run the other way; note: % is set by controls: 0 for no effect and ±100 for the full control effect; nearly all actives have a fitted effect of over 30% in size
Target sequence (P63096 whole entry, looked up): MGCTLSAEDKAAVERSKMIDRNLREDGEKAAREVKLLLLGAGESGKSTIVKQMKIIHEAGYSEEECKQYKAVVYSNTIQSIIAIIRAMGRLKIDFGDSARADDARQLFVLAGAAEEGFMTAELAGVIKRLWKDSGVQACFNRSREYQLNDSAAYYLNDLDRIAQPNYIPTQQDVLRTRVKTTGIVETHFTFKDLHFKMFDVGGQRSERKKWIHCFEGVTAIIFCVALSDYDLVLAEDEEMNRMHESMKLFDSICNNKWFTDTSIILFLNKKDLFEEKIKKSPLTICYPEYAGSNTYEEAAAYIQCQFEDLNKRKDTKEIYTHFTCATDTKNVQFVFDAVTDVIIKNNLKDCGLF
The depositor's hits bear a star; i = inactive; ? = inconclusive; · = no result given; ! = a repeat was not active; [ ] = another dose, or the depositor's remark. Potency is the fitted concentration of half-maximal effect.

SMILES | TR SRC2 fluor cs | ERG-DNA inh | TRb SRC2 PPI | GoLoco inh red
CCCCCCn1c(=O)[nH]c2nc3cc(N)c(C)cc3nc2c1=O | -2.8% | -7.1% | 5.7% | -28.4%
OCc1cccc(Oc2ccccc2)c1 | -2.1%[201 µM] | · | 2.7%[201 µM] | ·
CCOc1ccc(CC(=O)NCc2ccc3c(c2)cc(C)n3C)cc1 | 0.0% | 39.8µM* | 8.5% | 7.2%
NC(=O)c1ccc(SCC(=O)OCC(=O)N2CCN(C(=O)c3ccco3)CC2)c([N+](=O)[O-])c1 | · | 1.3% | · | ·
O=c1c2ccccc2sn1-c1cc(S(=O)(=O)N2CCOCC2)ccc1N1CCCC1 | 0.6% | -4.8% | 10.0% | -70.4%
Cc1ccc(S(=O)(=O)NCc2ccc3c(c2)cc(C)n3C)cc1 | 44.7µM*[fluorescent] | 7.08µM* | ? | -9.4%
O=C(NCC(c1cccnc1)N1CCc2ccccc2C1)C(=O)Nc1ccc(F)cc1F (centres undefined) | 2.82µM*[quencher] | 3.5% | ? | ·
CCCCCCCCCC(=O)OC | -0.3%[201 µM] | · | 2.9%[201 µM] | ·
Cc1ccc(Cl)cc1N1CCN(C(=O)Cn2nc(C)n3c(cc4sccc43)c2=O)CC1 | 79.4µM*[quencher] | -6.9% | -8.7% | ·
Cc1ccc2c(c1)C1C=CCC1C(C(=O)O)N2 (centres undefined) | -26.7% | · | -9.2% | 40.3%
COc1ccc(N2CCN(C(CNC(=O)C(=O)NCc3ccc(C)cc3)c3cccnc3)CC2)cc1 (centres undefined) | 6.2% | -6.3% | 0.6% | ·
CC(NC(=O)Nc1ccc(O)cc1)(C(F)(F)F)C(F)(F)F | 2.6% | -6.0% | 35.5µM* | -10.7%
COc1cc(OC)c(-c2cc(C(=O)NCc3ccc(F)cc3)c3c(-c4ccccc4)[nH]nc3n2)cc1OC | 3.55µM*[quencher] | 0.8% | -27.1% | ·
C[C@@]12C[C@H](O)C3[C@H](CCC4=CC(=O)CC[C@]43C)[C@H]1CC[C@@H]2c1csc(N)n1 (some centres undefined) | · | · | · | 4.4%[14.2 µM]
COc1ccc(CNC(=O)c2cc(-c3cccs3)nc3ccccc23)c(OC)c1 | 0.0224µM*[quencher] | -0.3% | -10.2% | ·
CN(C)c1ccc(N/C=C/C(=O)C(C)(C)C)cc1 | ? | -4.0% | 44.7µM* | -5.0%
C=C[C@@H]1CN2CC[C@@H]1C[C@@H]2[C@H](O)c1ccnc2ccc(OC)cc12 | · | · | -5.3% | 10.5%
CCn1c(CSc2nccn2C)nc2cc(C(=O)O)ccc21 | 12.6µM*[fluorescent] | ? | ? | 15.8µM*
CCc1ccc(NC(=O)C(=O)NCC(c2cccnc2)N2CCN(C)CC2)cc1 (centres undefined) | -82.4% | 1.6% | -20.3% | ·
COc1ccc(N2CCN(C(CNC(=O)C(=O)NCc3cccnc3)c3cccnc3)CC2)cc1 (centres undefined) | 56.2µM*[quencher] | -1.1% | -19.6% | ·
CCC1CC=CC2C1C(=O)N(Cc1ccccc1)C2c1cccc([N+](=O)[O-])c1 (centres undefined) | -5.7% | · | 11.9% | ·
Cc1c(C(=O)Nc2ccc(-c3nc4cc(Cl)ccc4o3)cc2)oc2ccccc12 | 112µM*[quencher] | -1.2% | -10.4% | ·
CCc1ccc2occ(CC(=O)NCc3ccccc3)c2c1 | 8.9% | 0.3% | 5.5% | ·
CC(=O)NCCCC[C@H](NC(=O)OC(C)(C)C)C(=O)Nc1ccc2c(C(F)(F)F)cc(=O)oc2c1 | 0.0% | · | 5.9% | ·
NS(=O)(=O)c1ccc(NC(=S)NC(=O)c2ccc(-c3ccccc3)cc2)cc1 | 0.316µM*[quencher] | -6.8% | -21.5%[53 µM] | -25.2%
SMILES | TR SRC2 fluor cs | ERG-DNA inh | TRb SRC2 PPI | GoLoco inh red
Cc1cc(C)c2c(CC(=O)N(Cc3ccc(N(C)C)cc3)Cc3ccco3)coc2c1 | ? | -1.9% | -7.9% | ·
Cc1cc2cc(CNC(=O)COc3ccccc3)ccc2n1C | -1.8% | -23.1% | 8.2% | -0.9%
Cc1ccc(CNCc2ccccc2)s1 | 17.8µM*[quencher] | -0.4% | -12.6% | ·
O=c1c(O)cccc2cc(O)c(O)c(O)c12 | ? | 5.3% | 3.6% | 3.98µM*!
C/C(=N\NC(=O)c1ccncc1)c1ccc2ccccc2c1O | · | · | · | 38.8%[14.2 µM]
COc1ccc([C@@H]2CC(=O)c3c(O)cc(O[C@@H]4O[C@H](CO)[C@@H](O)[C@H](O)[C@H]4O[C@@H]4O[C@@H](C)[C@H](O)[C@@H](O)[C@H]4O)cc3O2)cc1 | -17.1% | · | 5.8% | ·
CCCCCCCCCCCCO | -2.8%[201 µM] | · | 3.5%[201 µM] | ·
Cc1c(C(=O)OC(C)C(C)C[N+](C)(C)C)oc2ccccc12 (centres undefined) | 1.3% | -3.4% | 1.6% | 14.1µM*
C[n+]1ccc(C(=O)N/N=C/c2ccco2)cc1 | -3.0% | -3.2% | -2.5% | 0.891µM*
CCOC(=O)c1ccc(N/C=C/C(=O)C(C)(C)C)cc1 | 0.4% | -3.2% | 2.5% | 4.1%
O=S(=O)(c1cccc(C(F)(F)F)c1)N1c2ccccc2-n2cccc2[C@H]1c1cccnc1 | · | · | · | 2.1%[14.2 µM]
C=C(C)C(=O)OCCOCCOCCOC(=O)C(=C)C | -1.2%[201 µM] | · | 0.4%[201 µM] | ·
COc1ccccc1-n1c(=O)c(C#N)c(-c2ccc([N+](=O)[O-])cc2)c2cc(C(=O)c3cc(F)ccc3O)cnc21 | 1.5% | 11.2µM* | -1.1% | 8.6%
COC(=O)c1ccccc1NC(=O)c1nc(-c2ccc(Cl)cc2)n2c1CCCCC2 | 20µM*[quencher] | -0.1% | -8.8% | ·
COc1ccc(SCC(CC(C)C)N2CCN(CCc3ccccc3)CCC2=O)cc1 (centres undefined) | 0.6% | · | -4.0% | ·
CCCCCCCC(=O)OC | -2.7%[201 µM] | · | 5.9%[201 µM] | ·
O=C(O)c1cc(O)c2c(c1)[C@H]([C@H]1c3cc(C(=O)O)cc(O)c3C(=O)c3c(O[C@@H]4OC(CO)C(O)C(O)C4O)cccc31)c1cccc(O[C@@H]3OC(CO)C(O)C(O)C3O)c1C2=O (some centres undefined) | 22.4µM*[quencher] | · | ? | 7.94µM*
O=C(NC(=S)Nc1ccc(-c2ccccc2)cc1)c1ccccc1 | · | -1.4% | · | ·
Cc1nnc(Sc2cc(NCCCO)c([N+](=O)[O-])c3nonc23)s1 | -3.5% | 6.9% | 2.2% | 7.94µM*
Cn1c(=O)c(C#N)c(-c2ccc(F)cc2)c2cc(C(=O)c3cc(Cl)cc(Cl)c3O)cnc21 | -4.8% | -6.2% | 2.7% | 16.0%
Cc1cccc(NC(=O)Cn2c(=O)n(CCc3ccccc3)c(=O)c3sc4ccccc4c32)c1 | -0.1% | -2.7% | -8.0% | ·
O=[N+]([O-])c1ccc(O)cc1C(F)(F)F | 1.3%[201 µM] | · | -8.7%[201 µM] | ·
CC1(C)[C@@H](C=C(Cl)Cl)[C@@H]1C(=O)OCc1cccc(Oc2ccccc2)c1 | -0.4%[201 µM] | · | -0.7%[201 µM] | ·
